According to PubChem BioAssay (NCATS):
Results filed as inconclusive are left out. A number with no mark means an inactive call. Calls follow the shape of the dose curve; as a rule, active = well fitted inhibition curve with a large enough effect; inconclusive = small, poorly fitted or top-dose-only effect; inactive = flat fitted curve, though single readings scatter.

These compounds were tested on CP252 (assay: qHTS profiling for inhibitors of Plasmodium falciparum proliferation (AID 504749;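 also: 0% = DMSO vehicle and full inhibition = artemisinin control; nearly all actives have a fitted effect of over 60% in size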)). Conditions: P. falciparum in erythrocytes, SYBR Green DNA, 72 h; series mostly up to 28.7 µM; activity, negative = inhibition: at the top concentration.
Procedure, shortened: (§1)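 Fluorescence of SYBR Green-bound parasite DNA, read at 485/535 nm, served as the growth measure. Infected erythrocytes were cultured with compound 72 h; artemisinin (0.29 uM) and DMSO wells defined the normalization range.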

| Compound | activity, negative = inhibition |
| --- | --- |
| O=C(O)c1cc(O)c2c(c1)[C@H]([C@H]1c3cc(C(=O)O)cc(O)c3C(=O)c3c(O[C@@H]4OC(CO)C(O)C(O)C4O)cccc31)c1cccc(O[C@@H]3OC(CO)C(O)C(O)C3O)c1C2=O (stereo partly drawn) | -4.29% |
| CC(C)CN(C[C@@H](OP(=O)(O)O)[C@H](Cc1ccccc1)NC(=O)O[C@@H]1CCOC1)S(=O)(=O)c1ccc(N)cc1 | 0.367% |
| CCC(C)n1ncn(-c2ccc(N3CCN(c4ccc(OCC5COC(Cn6cncn6)(c6ccc(Cl)cc6Cl)O5)cc4)CC3)cc2)c1=O (stereo not drawn) | 0.45% |
| CC(C)CN(C[C@@H](O)[C@H](Cc1ccccc1)NC(=O)O[C@H]1CCOC1)S(=O)(=O)c1ccc(N)cc1 | -8.86% |

These compounds were tested on CP256 in the same assay as above. Conditions: P. falciparum in erythrocytes, SYBR Green DNA, 72 h; series mostly up to 28.7 µM; activity, negative = inhibition: at the top concentration.
Procedure, shortened: as §1

| Compound | activity, negative = inhibition |
| --- | --- |
| O=C(O)c1cc(O)c2c(c1)[C@H]([C@H]1c3cc(C(=O)O)cc(O)c3C(=O)c3c(O[C@@H]4OC(CO)C(O)C(O)C4O)cccc31)c1cccc(O[C@@H]3OC(CO)C(O)C(O)C3O)c1C2=O (stereo partly drawn) | -0.859% |
| CC(C)CN(C[C@@H](OP(=O)(O)O)[C@H](Cc1ccccc1)NC(=O)O[C@@H]1CCOC1)S(=O)(=O)c1ccc(N)cc1 | 1.47% |
| CCC(C)n1ncn(-c2ccc(N3CCN(c4ccc(OCC5COC(Cn6cncn6)(c6ccc(Cl)cc6Cl)O5)cc4)CC3)cc2)c1=O (stereo not drawn) | 7.68% |
| CC(C)CN(C[C@@H](O)[C@H](Cc1ccccc1)NC(=O)O[C@H]1CCOC1)S(=O)(=O)c1ccc(N)cc1 | -22.4% |
